Hits are enriched below; roughly 12% of the tested compounds scored in any of these assays.
DAT uptake mod = human DAT dopamine uptake with cocaine, either direction; Q01959; LLC-PK1 hDAT cells, [14C]-dopamine uptake with cocaine IC80; actives deviate in either direction; B-score at 10 µM; actives 1.3% (n = 110,000);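 active means Z score or B-score, a plate-position-corrected score, falls beyond the plate's 99.7% confidence bounds, in either direction; inactive means both scores lie inside the 99.7% bounds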;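 further: scored against the spread of the other compound wells on the same plate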
PostGolgi yeast = growth inhibition of a yeast mutant, post-Golgi transport screen; actives 0.9% (n = 98,000); inhibition, % at 10 µM; AID 739; post-Golgi transport phenotypic cell assay;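 further: yeast cells grown in 1536-well plates; yeast grown about 18 h at 30C before absorbance read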
PLAP activator = activates human placental alkaline phosphatase. P05187. purified PLAP enzyme, luminescent substrate read-out; hits give high values. activation fold at 20 µM. actives 1.2% (n = 96,000). AID 696; in the data active means activation fold above about 2
Cav3 T inh = blocks human Cav3.2 T-type calcium channel; B-score at 10 µM; O95180; actives 4% (n = 100,000); Cav3.2-expressing cells, Fluo-4 calcium fluorescence FDSS; hits give low values;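 active means single-dose well whose peak fluorescence ratio is a statistical outlier from its plate by either plate-standardised score or position-corrected B-score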
D1 mod = allosterically modulates the human D1 dopamine receptor; HEK293 D1, CRE-luciferase, dopamine EC30 potentiation; actives deviate in either direction; P21728; B-score at 10 µM; actives 5.9% (n = 58,000);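 active means luminescence count or its row- and column-corrected plate score outside the 99.7% band of the plate's sample wells, on either side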
PostGolgi ctrl = yeast control strain growth, post-Golgi counter-screen; efflux-deficient yeast background strain, growth absorbance A615, 16 h; inhibition, % at 10 µM; actives 5% (n = 98,000)
* hit, by the source's call; / = not tested or not shown. Unless noted, no stated cut-off is given here; in the data, active means inhibition above about 30%; inactive means the rest.

SMILES	DAT uptake mod	PostGolgi yeast	PLAP activator	Cav3 T inh	D1 mod	PostGolgi ctrl
COc1ccc2c(c1)CCc1c(C(=O)N3CC4(C)CC3CC(C)(C)C4)noc1-2 (stereo not drawn)	1.3	-7	1.2	-1.9	0.0069	38*
CCOC(=O)C1=C(C)NC(SCC(=O)OC)=C(C#N)C1c1ccc(C(=O)OC)cc1 (stereo not drawn)	0.31	16	1.8	-3.9	0.49	14
Cc1onc(-c2c(F)cccc2Cl)c1C(=O)Nc1sc2c(c1C#N)CCC(C(C)(C)C)C2 (stereo not drawn)	-1.3	/	/	-1.7	/	/
CCOC(=O)c1cccc(NC2c3ccccc3C(=O)N2Cc2ccco2)c1 (stereo not drawn)	-0.41	-6	1	-6.6*	-0.87	9
CCN(CC)C(=O)C1CCCN(c2ncnc3c2cnn3-c2cccc(C)c2)C1 (stereo not drawn)	3.3*	2	1.5	-1.6	-1.7	12
Clc1ccc(/C=C/c2nc3ccccc3[nH]2)c(Cl)c1	-1.1	24	0.3	-3.3	/	75*
CN(C)c1nc(OCCNC(=O)COc2ccccc2Cl)nc(N(C)C)n1	0.13	/	/	-0.19	/	/
O=C(c1ccc(NS(=O)(=O)c2cccs2)cc1)N1CCCCC1	-0.19	-2	/	0.2	-1.2	0
COc1cc(/C=C(\NC(=O)c2ccccc2)C(=O)Nc2cccc(O)c2)c([N+](=O)[O-])cc1OC	0.45	-2	1	-1.7	/	18
Cc1csc(SCC(=O)c2cc(C)n(Cc3cccs3)c2C)n1	-0.026	-14	0.9	-4*	-5.2*	12
Cc1cc(/C=N\NC(=O)CC(=O)NC2CCCCC2)c(C)n1-c1ccc(Cl)cc1	-0.73	0	1.1	-5.7*	/	26
CCOc1ccc(OCC)c(NC(=O)CN2CCC(NC(=O)c3cccc(F)c3)CC2)c1	3.3*	2	1.9	-0.4	-1.2	24
CCOC(=O)Nc1sc2nc(C)cc(C)c2c1-n1cccc1	0.34	9	1	0.84	/	41*
CCCSc1nnc2nc3c(nn12)c1ccccc1n3C	1.9	-2	1.3	/	3	6
c1ccc2[nH]c(SCc3ccc(-c4nnco4)cc3)nc2c1	0.35	-1	2*	0.64	-0.011	-8
O=C1CC(SC(=Nc2ccccc2)Nc2ccccc2)C(=O)N1c1ccc(Cl)cc1 (stereo not drawn)	0.053	-3	1	0.89	/	0
Cc1ccccc1-n1c(SCc2c(C)noc2C)nnc1-c1c[nH]c2ccccc12	-1.1	-2	1	0.023	-6.2*	8
O=C(NC1CCCC1)c1c[nH]c2ccc(F)cc2c1=O	4.5*	6	0.9	0.029	1.6	-1
CCOc1ccc(-c2nnn(CC(=O)N3CCCC3)n2)cc1OCC	1.9	/	/	0.78	/	/
O=C(OCn1ncc(Br)c(Br)c1=O)c1ccccc1Cl	0.55	108*	1	0.21	/	34*
CCOC(=O)N1CCN(CC(O)COc2ccccc2C(C)C)CC1 (stereo not drawn)	-0.13	4	1.4	/	-1.8	0
COc1ccc2c(c1)C(=O)/C(=C/C=C/c1ccccc1)CC2	-0.33	/	/	-4.7*	/	/
Cc1ccc2nc(N3C(=O)C(O)=C(C(=O)c4ccco4)C3c3cccs3)sc2c1 (stereo not drawn)	1.1	1	1.2	-3.1*	/	11
COCCN(Cc1cc2ccc(C)cc2n2nnnc12)Cc1nnnn1C(C)(C)C	-0.042	/	/	0.92	/	/
CCc1ccc(OCCNC(=O)c2ccccc2SCc2ccccc2)cc1	0.3	-4	0.8	-6.8*	/	19
SMILES	DAT uptake mod	PostGolgi yeast	PLAP activator	Cav3 T inh	D1 mod	PostGolgi ctrl
CCOC(=O)C1CCN(Cc2ccccc2C(F)(F)F)CC1	-0.81	/	1.8	-0.36	0.18	/
COc1ccc(N2CCN(C(=O)COc3ccc(Cl)cc3Cl)CC2)cc1	1.4	-4	1	/	/	24
CCSc1nnc2c(n1)OC(c1ccc(C(=O)O)cc1)N(C(C)=O)c1ccccc1-2 (stereo not drawn)	0.042	-1	1.5	0.57	-0.12	2
Cc1sc2nc(CN(Cc3cccs3)C(=O)NC3CCCCC3)[nH]c(=O)c2c1C	-0.33	-5	1.8	-4.7	-0.038	43*
Cc1ccc(C2(C)NC(=O)N(CC(=O)Nc3cc(C)on3)C2=O)cc1 (stereo not drawn)	-0.11	-1	1.1	-0.02	/	31*
CCSc1nnc(NC(=O)c2nn(C(C)C)c(=O)c3ccccc23)s1	2.3	7	1.3	-0.22	4.8	30*
CC(C)(O)c1cn(-c2nonc2N)nn1	-0.67	-3	0.8	0.0015	0.74	8
